# Compounds with a hit are over-represented: about 5.7% of the library has one in this group of screens.
# IL1B secr inh – inhibitors of inflammasome signaling (IL-1 beta secretion); THP-1 LPS/ATP IL-1B secretion, AlphaLISA, 16 h; active compounds read low; activity change, % at 57.5 µM; 360,000 tested, 4.7% active; AID 743279; in the data active means activity change below about -50%; inconclusive means mostly about -30% to -49%; further: on the % scale 0 is the no-effect control and ±100 the full control effect
#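 THP-1 cells pretreated 1 hr with compounds (up to 57.5 uM final), then stimulated with LPS (250 ng/mL final) plus ATP (1.25 mM final); secreted IL-1B measured by AlphaLISA after 16 hr, decreased signal indicating inhibition.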
# ATXN2 expr inh – ATXN2 expression inhibition | HEK-293 ATXN2-luciferase reporter, luminescence, 24 h | Potency, µM (doses to about 57 µM), for inactives: top-dose activity change, negative = inhibition, usual class: inhibitors | 360,000 tested, 0.72% active | AID 1745845; further: potency means the concentration at half of the fitted maximal effect; on the % scale 0 is the no-effect control and ±100 the full control effect; nearly all actives have a fitted effect of over 55% in size
#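 qHTS (up to 57 uM final) was run with 24 h compound exposure of reporter cells at 37 °C. Each well was multiplexed: SteadyGlo luminescence measured ATXN2-luciferase expression after a fluorogenic Gly-Phe-AFC viability readout (25 uM final).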
# TGFb inhibitor – blocks TGF-b signaling; HepG2 CAGA-GFP TGF-b/SMAD3 reporter, GFP fluorescence, 18 h; TGF-beta stimulated, 500 pg/mL final; Potency, µM (top dose mostly 46.1 µM), for the others: top-dose activity, negative = inhibition, actives largely listed as inhibitors; 410,000 tested, 1.2% active; further: potency means the concentration at half of the fitted maximal effect; on the % scale 0 is the no-effect control and ±100 the full control effect; nearly all actives have a fitted effect of over 65% in size
#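 Inhibition of TGF-beta-driven CAGA-GFP reporter expression in HEPG2 cells is measured by cellular GFP fluorescence after 18 h stimulation with 500 pg/mL recombinant TGF-beta in 1% FBS medium at 37 degrees C.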
# ATXN viability – cell viability loss in ATXN counter-screen. S2 cells (HEK-293 line with an ATXN2-luciferase reporter) viability, CellTiter-Fluor protease fluorescence, 24 h. Potency, µM (series often up to 56.7 µM), most hits filed as cytotoxic. 400,000 tested, 0.49% active. AID 651635; further: potency means the concentration at half of the fitted maximal effect; nearly all actives have a fitted effect of over 40% in size
# HepG2 viability – kills HepG2 cells in TGF-b inhibitor counter-screen. Potency, µM (highest dose often 46.1 µM), for inactives: at the highest dose activity change, negative = cytotoxicity, actives largely listed as cytotoxic. 410,000 tested, 0.76% active. HepG2 CAGA-GFP viability, ATP luminescence, 18 h. AID 588856; further: potency means the concentration at half of the fitted maximal effect
#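 CellTiter-Glo luminescence gave cytotoxicity after 18 hours at 37 degrees C. The cells were HepG2 CAGA-GFP in 1% FBS DMEM, stimulated with 500 pg/mL TGF-beta after compound addition. %Activity was normalised to no-cell wells (complete cell-killing) and DMSO (no toxicity), and curves were fitted and classified.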
# The depositor's hits bear a star; i = inactive; ? = inconclusive; nt = no result given; ! = repeats disagree; [ ] = remark or other dose. Unless noted, the call rests on the fitted dose curve; in most records, active means well fitted curve in the direction sought with a large enough effect; inconclusive means small, poorly fitted or top-dose-only effect, or another doubt; inactive means no such curve, though single readings can be large; an effect the other way counts as inactive or inconclusive.
SMILES,IL1B secr inh,ATXN2 expr inh,TGFb inhibitor,ATXN viability,HepG2 viability
CCOC(=O)Cn1c(=N)n(CCOc2ccc(OC)cc2)c2ccccc21,?,0.2%,0.4%,i,-5.6%
O=S(=O)(c1ccccc1)N1CCN(Cc2c(O)ccc3ccccc23)CC1,?,2.8%,-18.5%,i,-28.6%
O=C(CN1C(=O)NC2(CCCC2)C1=O)OCCOc1cccc(Br)c1,-60.1*,-1.5%,-8.8%,i,-4.9%
C#CCOCCOCCOCCNc1nc(N2CCN(C(=O)CCCCCCCCCCNC(=O)[C@@H](CCC(=O)O)n3cc(CCCCCN)nn3)CC2)nc(N2CCN(C(=O)CCCCCCCCCCNC(=O)[C@H](CO)n3cc(CCCCCN)nn3)CC2)n1,?,-3.6%,?,i,-22.0%
OCCN(Cc1ccccc1)CC(O)COc1ccc(-c2ccccc2)cc1 (centres undefined),-75.9*,?,?,i,-113.0%
O=[N+]([O-])c1ccc(Sc2cccc3cccnc23)c([N+](=O)[O-])c1,0.0,?,3.98µM*,6.31µM*,-105.4%
Cc1nnc(NC(=O)c2ccc3ccccc3c2)o1,-57.3*,-1.3%,-0.1%,i,-14.0%
CC(C)C(NS(=O)(=O)c1ccc2c(c1)oc(=O)n2C)C(=O)N1CCN(c2cccc(Cl)c2)CC1 (centres undefined),nt,-13.7%,?,i,-24.3%
C=CCN(CC=C)CC(O)Cn1c2ccccc2c2ccccc21 (centres undefined),-73.9*,?,?,?,-38.5%
C/C(=N\OC(=O)Nc1ccc(Cl)cc1)c1ccc(F)c(F)c1,-86.9*,22.0%,0.0%,i,-96.1%
Cc1ccc(-c2nc3ccc(Cl)cn3c2CC(C)(C)C)cc1,26.9,?,-5.8%,i,-21.0%
Cc1ccc2cc(CN(Cc3ccc4c(c3)OCO4)Cc3nnnn3Cc3ccco3)c(=O)[nH]c2c1,-52.7*,-0.5%,-24.5%,?,5.6%
c1ccc2c(CCc3c[nH]c4ccccc34)ccnc2c1,nt,nt,?,nt,-34.4%
COc1ccc(OC)c(/C=C/C(=O)Nc2cccc(S(=O)(=O)NC3=NCCCCC3)c2)c1,-26.0,nt,-2.1%,?,-14.1%
COc1cccc(NC(=O)CSc2nc3n[nH]c(C)c3c(=N)n2-c2cccc(OC)c2)c1,-51.0*,3.2%,?,i,15.7%
O=S1(=O)CCOC[C@H](CC2CCCCC2)N1Cc1ccccc1F,-16.3,-9.6%,?,?,-13.4%
COc1ccccc1CN(Cc1cc2c(C)ccc(C)c2[nH]c1=O)Cc1nnnn1Cc1ccco1,-70.4*,?,8.3%,?,10.3%
COC(=O)CC1Oc2ccc(Cl)cc2-n2cc(-c3ccc(C)cc3)nc21 (centres undefined),nt,-2.2%,-7.7%,i,-10.2%
O=C(CCN1C(=O)/C(=C\c2cccc(Br)c2)SC1=S)NCCCN1CCOCC1,-19.6,32.7%,-2.6%,?,-7.6%
CCN1CCc2c(sc(NC(=O)c3ccc(S(=O)(=O)N4CCOCC4)cc3)c2C(=O)OC)C1,-4.9,?,-3.7%,i,-38.7%
O=C(CCl)N1CCN(S(=O)(=O)c2ccc3ccccc3c2)CC1,-99.5*,?,?,nt,i
O=C(/C=C/c1ccc([N+](=O)[O-])cc1)NCc1ccccn1,15.4,2.7%,1.7%,i,-15.3%
c1cc2cc(CNc3nc(NCC4CC4)nc4ccsc34)ccc2o1,-78.1*,?,?,nt,-99.7%
Cc1cccnc1C(NC(=O)C1CCN(Cc2ccc(Oc3ccccc3)cc2)CC1)c1ccc(F)cc1 (centres undefined),-66.8*,?,?,?,-30.9%
Nc1c(C(=O)Nc2ccccc2)c2nc3ccccc3nc2n1CCCN1CCOCC1,-77.9*,?,?,i,14.1µM*
SMILES,IL1B secr inh,ATXN2 expr inh,TGFb inhibitor,ATXN viability,HepG2 viability
COc1ccc(-c2ccnc3nc(N4CCOCC4)nn23)cc1,-9.6,-5.4%,4.2%,i,-7.9%
COc1ccc(OC)c(NS(=O)(=O)c2ccccc2)c1,nt,nt,25.6%,nt,-6.5%
O=C(c1cc(COc2cccc(C(F)(F)F)c2)on1)N1C[C@H]2CC[C@H]1C2,-1.0,59.1%,?,i,0.1%
CC(N)c1csc(NC(=O)Nc2cccc(C(F)(F)F)c2)n1 (centres undefined),-102.2*,?,?,?,20µM*
COc1cc2c(cc1OC)C(C(C(=O)N(CCc1ccc(OC)c(OC)c1OC)CCc1ccc(OC)c(OC)c1OC)c1ccccc1)=NCC2 (centres undefined),nt,-29.7%,-18.7%,i,-29.9%
Cc1ccccc1NC(=S)N(Cc1ccccc1)Cc1cccnc1,-60.2*,-17.7%,1.4%,i,-4.9%
S=C(Nc1cc(Cl)ccc1Oc1ccccc1)N1CCN(c2ccccn2)CC1,-79.0*,?,?,i,-9.3%
Cc1ccc(C(=O)NCC(c2ccco2)N2CCCCC2)s1 (centres undefined),12.5,nt,-4.1%,i,-1.6%
Cc1ccc(CSc2nc3ccsc3c(=O)n2Cc2ccccn2)cc1,?,-6.7%,?,i,-14.5%
CCOc1ccc(CN2CCN(Cc3ccc4c(c3)c3ccccc3n4CC)CC2)cc1,nt,nt,10µM*,nt,-76.5%
CC(N)c1csc(Nc2nncc3ccccc23)n1 (centres undefined),-69.9*,?,0.8%,i,-29.0%
Cc1ccc(/C=C/C(=O)c2ccccc(=O)c2O)cc1C,-81.1*,?,10µM*,?,-48.5%
Cc1nn(-c2ccc(N3CCCCC3)nn2)c(C)c1CCC(=O)NCc1ccc(Cl)cc1,nt,nt,-19.8%,nt,-9.4%
CCc1nc2c(OCc3cc(Cl)cc(Cl)c3)cccn2c1N(C=O)Cc1ccccc1,?,?,?,?,-73.3%
CCOC(=O)c1sc(NC(=O)c2cc(CC)on2)c(C(=O)OCC)c1C,nt,-0.8%,28.6%,i,-3.7%
COc1ccc(/C=C/C(=O)C2CC2)cc1Cn1nc(C)c([N+](=O)[O-])c1C,-110.1*,-19.5%[11.3 µM],0.0%,i,0.4%
CC1=C(C(=O)OCCNC(=O)c2ccccc2O)C(c2ccccc2[N+](=O)[O-])C(C(=O)OCC2CCCO2)=C(C)N1 (centres undefined),-57.9*,-24.1%,?,i,-19.1%
Oc1ccc(/C(Cc2ccc3ccccc3n2)=N\Nc2ccccc2)c(O)c1,-97.9*,-18.7%,?,i,-14.4%
CCCc1nc2oc3c(Cl)ncnc3c2c2c1CCCC2,4.5,?,0.0%,?,-50.9%
CC(C)(C)OC(=O)N(Cc1ccccc1)Cc1ccccc1OCc1ccc(NC(=O)C2CCC2)cc1,-67.7*,20.4%,4.6%,i,-15.1%
COc1ccccc1C1OC(c2cccc([N+](=O)[O-])c2)=NN1C(C)=O (centres undefined),0.0,-15.8%,?,i,1.5%
CC(C)C[C@H]1CNC(=S)N1CC1CCN(CC2CCCC2)CC1,13.6,0.9%,3.9%,i,-1.0%
CCc1cc(Cn2nc(-c3ccccc3)cc2C(=O)NCc2cccs2)on1,-72.6*,?,?,?,-84.3%
COCCNc1nc(NCC2CCCCC2)c2sc(-c3ccccc3)cc2n1,-103.5*,35.5µM*,?,17.8µM*,-102.2%

# From PubChem BioAssay
